Source: PubChem BioAssay (National Center for Advancing Translational Sciences (NCATS))
IL-1B inflam inh: blocks inflammasome-driven IL-1 beta release; 4.7% of 360,000 active; THP-1 LPS/ATP IL-1B secretion, AlphaLISA, 16 h; active compounds read low; activity change, % at 57.5 µM; AID 743279; in the data active = activity change below about -50%; inconclusive = mostly about -30% to -49%
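THP-1 cells pretreated 1 hr with compounds (up to 57.5 uM final), then stimulated with LPS (250 ng/mL final) plus ATP (1.25 mM final); secreted IL-1B measured by AlphaLISA after 16 hr, decreased signal indicating inhibition.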
RORgamma inh: blocks mouse ROR gamma transcriptional activity | Drosophila S2 Gal4-RORgamma UAS-luciferase reporter, 20 h | 5.4% of 310,000 active | Potency, µM (titrated, usually from 53.6 µM), inactives show at the highest dose activity change, negative = inhibition, most hits filed as inhibitors | P51450 | AID 2551; note: potency is the fitted concentration of half-maximal effect; nearly all actives have a fitted effect of over 60% in size
Target sequence (P51450 whole entry, looked up, the tested form may be a part): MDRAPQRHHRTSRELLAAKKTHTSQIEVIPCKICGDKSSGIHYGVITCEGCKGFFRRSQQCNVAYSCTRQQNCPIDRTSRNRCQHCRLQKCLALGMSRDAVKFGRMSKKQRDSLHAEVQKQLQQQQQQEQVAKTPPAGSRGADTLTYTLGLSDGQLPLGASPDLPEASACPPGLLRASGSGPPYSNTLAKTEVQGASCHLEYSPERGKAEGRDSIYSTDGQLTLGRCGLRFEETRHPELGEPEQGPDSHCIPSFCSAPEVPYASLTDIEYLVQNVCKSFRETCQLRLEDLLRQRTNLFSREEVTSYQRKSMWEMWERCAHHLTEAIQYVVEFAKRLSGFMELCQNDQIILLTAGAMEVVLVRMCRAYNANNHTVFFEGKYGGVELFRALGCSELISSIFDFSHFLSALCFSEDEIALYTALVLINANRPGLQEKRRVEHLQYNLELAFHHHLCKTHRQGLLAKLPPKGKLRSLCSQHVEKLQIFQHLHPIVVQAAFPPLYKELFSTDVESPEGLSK
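ROR gamma transcriptional activity was tracked as Gal4-UAS luciferase output in stably transfected Drosophila Schneider cells, with compound added 1 hr before 700 uM copper sulfate induction and a 20 hr ambient-temperature incubation.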
ELG1 DNA repair: blocks ELG1-dependent DNA repair in HEK293T cells; HEK293T ELG1-luciferase reporter, luminescence, 16 h; DNA damage induced by 5-fluorouridine; Potency, µM (doses to about 46.1 µM), for inactives: at the top dose activity change, negative = inhibition, usual class: inhibitors; 2.3% of 330,000 active; note: potency is the fitted concentration of half-maximal effect; nearly all actives have a fitted effect of over 55% in size
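Overnight (16 hr) co-exposure of 2,000 cells/well to 5-fluorouridine and compound at 37 °C preceded detection. Luciferase was quantified via ONE-Glo luminescence; loss of signal denotes inhibition.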
VP16 counter: Gal4-VP16 reporter inhibition counter-screen | Drosophila S2 Gal4-VP16 UAS-luciferase, luminescence, 20 h | Potency, µM (top dose mostly 53.6 µM), for the others: top-dose activity, negative = inhibition, usual class: inhibitors | 3.5% of 310,000 active;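 note: Gal4-VP16 expression switched on by copper sulfate through the metallothionein promoter; potency is the fitted concentration of half-maximal effect; nearly all actives have a fitted effect of over 50% in size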
DT40 TDP1 no CPT: qHTS for Inhibitors of human tyrosyl-DNA phosphodiesterase 1 (TDP1): qHTS in cells in absence of CPT | DT40 Tdp1-/- hTDP1 cells, no CPT, ATP luminescence, 48 h | Potency, µM (top dose mostly 46.2 µM), inactives show at the top dose activity change, negative = growth inhibition, hits mostly inhibitors | 15% of 420,000 active | AID 686978, 2013; note: potency is the fitted concentration of half-maximal effect; nearly all actives have a fitted effect of over 55% in size
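No-CPT arm: Tdp1-/-;hTDP1 DT40 cells (400/well) plus compounds, incubated ≥48 hr at 37 °C. Readout CellTiter-Glo luminescence.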
TDP1 cell CPT: DT40-hTDP1 cell growth loss with CPT | chicken DT40 Tdp1-/-;hTDP1 cells + 20 nM CPT, ATP luminescence, 48 h | Potency, µM (series often up to 46.2 µM), for the others: at the top dose activity change, negative = growth inhibition, hits mostly inhibitors | 12% of 420,000 active | AID 686979; note: potency is the fitted concentration of half-maximal effect; nearly all actives have a fitted effect of over 55% in size
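Chicken DT40 Tdp1-/- cells stably complemented with human TDP1 were seeded at 400 cells/well in medium containing 20 nM camptothecin, exposed to pin-transferred compounds, and grown at 37 °C for at least 48 hr. Viability was read as ATP luminescence.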
* marks the source's active call; other numbers are inactive results. A selection: hits, their analogues and other compounds. The true share with any hit is near 21%. Unless noted, calls come from the whole dose curve; as a rule, active = well fitted curve in the direction sought with a large enough effect; inconclusive = small, poorly fitted or top-dose-only effect, or another doubt; inactive = no such curve, though single readings can be large; an effect the other way counts as inactive or inconclusive. % is set by controls: 0 for no effect and ±100 for the full control effect.

For CC1=CC(=O)C(C(C)C)=C/C1=C(\c1cc(C(C)C)c(OP(=O)(O)O)cc1C)c1ccccc1C(=O)O the results were IL-1B inflam inh 25, RORgamma inh 1%, ELG1 DNA repair 18µM*, VP16 counter -1%, DT40 TDP1 no CPT 21µM* and TDP1 cell CPT inconclusive.
`CCCc1cc(NCC2CCCO2)n2c(nc3ccccc32)c1C#N` (configuration not stated) gave IL-1B inflam inh -4, RORgamma inh -7%, ELG1 DNA repair 23µM*, VP16 counter 8%, DT40 TDP1 no CPT 23µM* and TDP1 cell CPT 18µM*.
For O=C(CSC1=NS(=O)(=O)c2cc(F)ccc2N1)Nc1ccccc1 the results were IL-1B inflam inh 9, ELG1 DNA repair 5%, DT40 TDP1 no CPT -30% and TDP1 cell CPT 16%.
For COc1cccc(CNC(=O)C(=O)NCC(c2ccco2)S(=O)(=O)c2ccccc2)c1 (configuration not stated) the results were DT40 TDP1 no CPT inconclusive and TDP1 cell CPT -27%.
For Cc1ccccc1OCCCn1c(=O)sc2ccccc21 the results were IL-1B inflam inh 6, RORgamma inh 2.8µM*, ELG1 DNA repair inconclusive, VP16 counter 10µM*, DT40 TDP1 no CPT -21% and TDP1 cell CPT 14%.
Screening Cc1ccc(Nc2ncnc3c2cnn3-c2ccc(C)cc2)cc1 returned DT40 TDP1 no CPT inconclusive and TDP1 cell CPT -18%.
Screening O=S(=O)(c1ccccc1)N1CCC(O)(CSc2ccccc2)CC1 returned IL-1B inflam inh -23, RORgamma inh 19%, ELG1 DNA repair 8.2µM*, VP16 counter -1%, DT40 TDP1 no CPT -18% and TDP1 cell CPT -5%.
COC(=O)CNS(=O)(=O)c1ccc(C)cc1 was read as IL-1B inflam inh 0, RORgamma inh 2%, ELG1 DNA repair 1%, VP16 counter 0%, DT40 TDP1 no CPT -5% and TDP1 cell CPT 4%.
Screening COc1ccc(OC)c(CCNC(=O)C2CCN(c3ncnc4c3nc3n4CCCCC3)CC2)c1 returned IL-1B inflam inh 12, RORgamma inh -3%, ELG1 DNA repair inconclusive, VP16 counter 0%, DT40 TDP1 no CPT inconclusive and TDP1 cell CPT inconclusive.
For Cc1ccc(C)c(Oc2coc3cc(O)ccc3c2=O)c1 the results were IL-1B inflam inh -6, RORgamma inh 40%, ELG1 DNA repair 8%, VP16 counter -1%, DT40 TDP1 no CPT -23% and TDP1 cell CPT -27%.
For CC(C)C[C@@H](CN=[N+]=[N-])N1CCN(CCc2ccccc2)CCC1=O the results were DT40 TDP1 no CPT 13µM* and TDP1 cell CPT inconclusive.
COc1ccc(N2C(=O)/C(=C/c3ccc([N+](=O)[O-])cc3)N=C2C)c(OC)c1 was read as IL-1B inflam inh 8, RORgamma inh inconclusive, ELG1 DNA repair inconclusive, VP16 counter 7.9µM*, DT40 TDP1 no CPT 2.1µM* and TDP1 cell CPT 3.7µM*.
Screening Cn1cc(C(c2ccccc2OCC(=O)O)c2cn(C)c3ccccc23)c2ccccc21 returned IL-1B inflam inh -10, RORgamma inh 3%, ELG1 DNA repair -3%, VP16 counter -12%, DT40 TDP1 no CPT 16µM* and TDP1 cell CPT 12µM*.
For O=C(Cn1cccc1)N1CCc2ccccc21 the results were IL-1B inflam inh -7, RORgamma inh 3%, ELG1 DNA repair 3%, VP16 counter -3%, DT40 TDP1 no CPT -6% and TDP1 cell CPT -19%.
Cc1cccc(CSC2=NCCN2S(=O)(=O)c2ccc(F)cc2)c1 was read as IL-1B inflam inh -10, RORgamma inh 25%, ELG1 DNA repair -12%, VP16 counter -8%, DT40 TDP1 no CPT inconclusive and TDP1 cell CPT 16µM*.
`O=C(c1ccc(OC2CCN(Cc3ccccc3OC(F)F)CC2)cc1)N1CCCC1` gave IL-1B inflam inh inconclusive, RORgamma inh -18%, ELG1 DNA repair 0%, VP16 counter 0%, DT40 TDP1 no CPT 23% and TDP1 cell CPT -10%.
CN(C(=O)c1cccc(NC(=O)Cc2cccc(NC(=O)C3CCN(C(=O)CCc4ccccc4)CC3)c2)c1)C1CC1 was read as IL-1B inflam inh -17, DT40 TDP1 no CPT 23µM* and TDP1 cell CPT -96%.
For CC1=NN(C(=O)c2ccc(Cn3nc(C)c([N+](=O)[O-])c3C)o2)C(O)(C(F)(F)F)C1 (configuration not stated) the results were IL-1B inflam inh 17, RORgamma inh 2.5µM*, ELG1 DNA repair inconclusive, VP16 counter 7.1µM*, DT40 TDP1 no CPT inconclusive and TDP1 cell CPT -26%.
`S=C(Nc1ccccc1)c1ccccn1` gave IL-1B inflam inh 0, RORgamma inh 0.63µM*, ELG1 DNA repair inconclusive, VP16 counter 2µM*, DT40 TDP1 no CPT 0.92µM* and TDP1 cell CPT 0.65µM*.
Screening CCc1nnc(NC(=O)c2ccc(S(=O)(=O)N(C)c3ccccc3)cc2)o1 returned IL-1B inflam inh 34, RORgamma inh 0.45µM*, ELG1 DNA repair 7.3µM*, VP16 counter 0.56µM*, DT40 TDP1 no CPT 4.6µM* and TDP1 cell CPT 12µM*.
O=C1CSC(=S)N1N=Cc1cccc(OCc2ccccc2)c1 was read as IL-1B inflam inh -6, DT40 TDP1 no CPT -2% and TDP1 cell CPT -26%.
Screening CCn1c(-c2cccn(Cc3ccc(Cl)cc3Cl)c2=O)n[nH]c1=S returned IL-1B inflam inh 49, RORgamma inh 10µM*, ELG1 DNA repair -15%, VP16 counter -17%, DT40 TDP1 no CPT inconclusive and TDP1 cell CPT 0%.
For O=C(Nc1ccc2ccccc2n1)c1ccccc1Cl the results were IL-1B inflam inh 0, RORgamma inh 13µM*, ELG1 DNA repair inconclusive, VP16 counter inconclusive, DT40 TDP1 no CPT inconclusive and TDP1 cell CPT inconclusive.
`Cc1ccccc1N1CCN(C(=S)c2ccc(-c3cccc([N+](=O)[O-])c3)o2)CC1` gave IL-1B inflam inh 37, RORgamma inh 5%, ELG1 DNA repair -24%, VP16 counter -2%, DT40 TDP1 no CPT -27% and TDP1 cell CPT inconclusive.
`COc1ccc(N(CC(=O)NC(C)c2ccccc2)S(=O)(=O)c2c(C)nn(C)c2C)cc1` (configuration not stated) gave DT40 TDP1 no CPT inconclusive and TDP1 cell CPT 5%.
`Cn1c(/C=N/NC(=O)c2ccccc2)nc2ccccc21` gave IL-1B inflam inh 57, RORgamma inh 13µM*, ELG1 DNA repair 4%, VP16 counter 0%, DT40 TDP1 no CPT 26µM* and TDP1 cell CPT inconclusive.
`Cc1ccc(CN2C(=O)CN(C3CCC(C)CC3)C(=O)C2c2ccc(F)cc2)cc1` (configuration not stated) gave DT40 TDP1 no CPT inconclusive and TDP1 cell CPT -28%.
`CC1CN(S(=O)(=O)c2ccc(C(=O)N(CCCN(C)C)c3nc4cc5c(cc4s3)OCCO5)cc2)CC(C)O1` (configuration not stated) gave IL-1B inflam inh inconclusive, ELG1 DNA repair 13%, DT40 TDP1 no CPT -26% and TDP1 cell CPT -27%.
